# Screen size: about 310,000 compounds; about 14,000 (4.5%) showed an effect of 50% or more. The effect is printed as a negative number. This is one part of a sample in which strong results are shown more often than they occur.
# Target: human ether-à-go-go-related gene (hERG) potassium channel (human, UniProt Q12809)
# Assay: primary screen, population patch clamp on CHO cells stably expressing hERG; higher = less effect of the substance
# 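Note: peak tail current of the secondary pulse compared with the same well before compound.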
# Sequence of human ether-à-go-go-related gene (hERG) potassium channel (Q12809 whole entry, looked up): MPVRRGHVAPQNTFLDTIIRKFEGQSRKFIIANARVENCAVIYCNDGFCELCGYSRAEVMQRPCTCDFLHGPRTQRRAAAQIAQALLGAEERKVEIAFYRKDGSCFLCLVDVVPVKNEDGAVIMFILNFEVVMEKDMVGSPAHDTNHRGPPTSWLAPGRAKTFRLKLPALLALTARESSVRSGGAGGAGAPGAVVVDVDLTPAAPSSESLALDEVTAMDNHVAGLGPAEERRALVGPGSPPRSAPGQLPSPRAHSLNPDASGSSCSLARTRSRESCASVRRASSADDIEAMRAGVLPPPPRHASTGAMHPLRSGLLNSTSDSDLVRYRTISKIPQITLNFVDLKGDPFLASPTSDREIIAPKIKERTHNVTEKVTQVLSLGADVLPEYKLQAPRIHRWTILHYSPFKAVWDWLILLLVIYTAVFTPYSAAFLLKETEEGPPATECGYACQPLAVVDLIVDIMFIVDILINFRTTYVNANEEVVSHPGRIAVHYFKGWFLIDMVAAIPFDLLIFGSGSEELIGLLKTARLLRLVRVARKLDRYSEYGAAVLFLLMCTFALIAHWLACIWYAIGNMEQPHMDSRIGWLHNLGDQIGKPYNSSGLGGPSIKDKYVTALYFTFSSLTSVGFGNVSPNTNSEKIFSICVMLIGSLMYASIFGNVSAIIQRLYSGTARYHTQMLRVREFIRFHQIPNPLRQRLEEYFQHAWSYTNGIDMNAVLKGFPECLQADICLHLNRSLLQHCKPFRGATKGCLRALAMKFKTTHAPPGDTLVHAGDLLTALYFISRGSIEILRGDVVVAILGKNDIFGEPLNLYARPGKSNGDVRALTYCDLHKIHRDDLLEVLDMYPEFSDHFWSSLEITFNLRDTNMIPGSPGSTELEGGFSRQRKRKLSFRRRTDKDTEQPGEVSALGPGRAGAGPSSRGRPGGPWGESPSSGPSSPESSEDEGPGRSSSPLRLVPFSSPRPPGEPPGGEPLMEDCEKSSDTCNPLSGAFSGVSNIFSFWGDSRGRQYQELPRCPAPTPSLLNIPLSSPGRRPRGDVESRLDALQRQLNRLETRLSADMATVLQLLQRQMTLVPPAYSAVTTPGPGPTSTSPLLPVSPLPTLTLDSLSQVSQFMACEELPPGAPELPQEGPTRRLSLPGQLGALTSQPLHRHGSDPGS
row,SMILES,"hERG current change (%, negative = inhibition) at 10uM"
1,CCOc1ccccc1N(C)C(=O)c1sc2ncn(CC(=O)N3CCCCC3C)c(=O)c2c1C (stereo not shown),6.44%
2,COc1cc(C(=O)OCC(=O)Nc2cccc(S(=O)(=O)N3CCOCC3)c2)ccc1OCC(C)C,18.3%
3,COCc1ccc(CN2CCC(n3nccc3NC(=O)CCOc3ccccc3)CC2)o1,-0.748%
4,CCc1cc(=O)oc2c3c(cc(OCC(=O)NC4CC4)c12)OC(C)(C)CC3,-13.9%
5,COCCNc1c(-c2cc3ccc(C)c(C)c3[nH]c2=O)nc2ccccn12,-74.9%
6,S=C1NC[C@H](Cc2cccc3ccccc23)N1CC1CCCCC1,10.3%
7,COc1ccc(OC)c(NC(=O)CN2CCC(NC(=O)c3ccccc3C)CC2)c1,-12.3%
8,O=C(c1cc(-c2ccc(Cl)c(Cl)c2)on1)N1CCOCC1,-14.1%
9,O=C(O)/C=C/C(=O)N1CCN(Cc2ccc3c(c2)OCO3)CC1,4.54%
10,N#CCCN(CCC#N)C(=O)C1c2ccccc2Oc2ccccc21,14.4%
11,Br.CCOC(=O)Cn1c(=N)n(Cc2ccccc2)c2ccccc21,-34.6%
12,O=C(COC(=O)CCc1nc2ccccc2c(=O)[nH]1)Nc1ccc(OC(F)(F)F)cc1,-5.93%
13,CC(C)Oc1cccc(-c2nnc(SCC(=O)Nc3ccc4c(c3)OCCO4)n2N)c1,-8.81%
14,COc1cc(CNn2c(C)n[nH]c2=S)cc(Cl)c1OCc1ccc(F)cc1,14.4%
15,Cc1cc(-n2c(C)cc(C(=O)CSc3nncn3C(C)C)c2C)no1,9.21%
16,N#Cc1ccccc1OCc1cccc(S(=O)(=O)N2CCOCC2)c1,-38.9%
17,CN1CCSc2ccc(C(=O)NCc3ccccc3)cc21,-9.52%
18,CC(C)Oc1ccc(S(=O)(=O)N2CCCCC2)cc1NC(=O)CN1C(=O)NC2(CCCC2)C1=O,-2.87%
19,COc1ccccc1CNC(=O)CCC(=O)N1C[C@H]2C[C@@H](C1)c1cccc(=O)n1C2,-5.65%
20,O=[N+]([O-])c1ccccc1NCc1ccccc1Cl,-4.13%
21,O=C(Cc1cccc2ccccc12)NC(NC(=S)Nc1ccccc1Cl)C(Cl)(Cl)Cl (stereo not shown),11.7%
22,CC1CCCC(C)N1CC(O)COc1c(F)cc(Br)cc1F.Cl (stereo not shown),-57.7%
23,Cc1cccc(N2CCN(C(=O)c3ccccc3SCC(=O)N3CCCC3)CC2)c1C,-34.7%
24,COc1cccc(CC2(CO)CCCN(S(=O)(=O)N(C)C)C2)c1 (stereo not shown),42.4%
25,COc1ccc(-c2ccc(SCC(=O)N3c4ccccc4CC3C)nn2)cc1OC (stereo not shown),-4.75%
26,CCN1CCN(C(=O)c2ccc(OCC(=O)Nc3ccc(F)cc3)c(OC)c2)CC1,-14.9%
27,Cc1cccc(CCNC(=O)C2CCCN(c3cnccn3)C2)c1 (stereo not shown),-11.5%
28,COc1cc(CN2CCCCC2)ccc1OCc1ccccc1.O=C(O)C(=O)O,-35.1%

row,SMILES,"hERG current change (%, negative = inhibition) at 10uM"
1,Clc1ccc(SCc2cn3ccccc3n2)cc1,-18.1%
2,O=S(=O)(NCC(c1cccnc1)N1CCN(Cc2ccccc2)CC1)c1cc(F)ccc1F (stereo not shown),-69.1%
3,O=C1c2ccccc2C(=O)N1CCCn1c(=O)oc2ccccc21,11.4%
4,O=C1N(C2CCCC2)C[C@@H]2C[C@@H](c3cn[nH]c3-c3ccc(Cl)cc3)N3CCC[C@@]123,-37.8%
5,CCOC(=O)c1cnc2ccc(OC)cc2c1NCCc1ccc(OC)c(OC)c1,-76.6%
6,COc1cccc(C(=O)C2CCCN(C(=O)c3ccccn3)C2)c1 (stereo not shown),3.77%
7,CCN1C(=NCCc2cccs2)N[C@@H](c2cccs2)C(C(=O)OC)=C1C,-64.2%
8,CCCC(=O)Nc1cc(-c2nnc(OC)c3ccccc23)ccc1N1CCOCC1,-42.9%
9,Cc1ccc(C)c(NC(=O)NNC(=O)c2ccc3ccccc3c2O)c1,11.4%
10,COc1ccc(NC(=O)CN2CCC(C(N)=O)(N3CCCCC3)CC2)c(OC)c1,1.56%
11,Cc1ccc(OC(=S)Nc2ccc(F)cc2)cc1,7.01%
12,Cc1ccc(S(=O)(=O)Nc2cc(C(=O)N3CCC4(CC3)OCCO4)ccc2N2CCCCC2)cc1,-51.3%
13,O=C(Cn1cnnn1)NCc1ccccc1,29.6%
14,Cc1cccc(C(=O)NC2CC3CCCC(C2)N3Cc2ccccc2)c1 (stereo not shown),-40.9%
15,OCC1(CCc2ccccc2)CCCN(C/C=C/c2ccccc2)C1 (stereo not shown),-73.5%
16,CCc1cc2c(=O)n(Cc3ccco3)c(SCC(=O)NCC3CCCO3)nc2s1 (stereo not shown),-70.2%
17,CCOC(=O)CN(C(=O)CNC(=O)c1ccco1)C(C(=O)NC1CCCCC1)c1cccnc1 (stereo not shown),12.2%
18,CN=C1c2cc3cc(OC)ccc3n2CCN1C.Cl,-53%
19,CCOc1ccc(Nc2cc(C)nc(N3CCOCC3)n2)cc1,0.875%
20,Cc1ccc(C(=O)NCCNC(=O)c2ccccc2)cc1,8.24%
21,COc1c(Cl)cc(C(=O)NN)cc1Cl,0.95%
22,N#C/C(=C/Nc1ccccc1)c1ccsc1,7.85%
23,COc1cccc(OC)c1C(=O)NC(=S)N1CCOCC1,17.2%
24,CCO.Cc1nn(-c2ccccn2)c2c1C(c1ccsc1)C1=C(CCCC1=O)N2 (stereo not shown),-16.1%
25,c1ccc(Nc2nc(N3CCNCC3)nc(N3CCOCC3)n2)cc1,-43%
26,Cc1cc(=O)cc(C)n1-c1ccc(Br)cc1,12.1%
27,O=C(c1ccco1)N1CCN(S(=O)(=O)c2ccc(Br)s2)CC1,-16%

# — article PMC4336329 (PLoS ONE, 2015)
